Results filed as inconclusive are left out. Where a call stands in place of a potency, no number is given. Activity calls are given as the source filed them. Calls follow the shape of the dose curve; as a rule, active = well fitted curve in the direction sought with a large enough effect in the repeat runs; inconclusive = weak or mixed curves; inactive = no such curve, though single readings can be large; an effect the other way counts as inactive or inconclusive.

Androgen receptor (Homo sapiens), sequence (P10275 whole entry, looked up): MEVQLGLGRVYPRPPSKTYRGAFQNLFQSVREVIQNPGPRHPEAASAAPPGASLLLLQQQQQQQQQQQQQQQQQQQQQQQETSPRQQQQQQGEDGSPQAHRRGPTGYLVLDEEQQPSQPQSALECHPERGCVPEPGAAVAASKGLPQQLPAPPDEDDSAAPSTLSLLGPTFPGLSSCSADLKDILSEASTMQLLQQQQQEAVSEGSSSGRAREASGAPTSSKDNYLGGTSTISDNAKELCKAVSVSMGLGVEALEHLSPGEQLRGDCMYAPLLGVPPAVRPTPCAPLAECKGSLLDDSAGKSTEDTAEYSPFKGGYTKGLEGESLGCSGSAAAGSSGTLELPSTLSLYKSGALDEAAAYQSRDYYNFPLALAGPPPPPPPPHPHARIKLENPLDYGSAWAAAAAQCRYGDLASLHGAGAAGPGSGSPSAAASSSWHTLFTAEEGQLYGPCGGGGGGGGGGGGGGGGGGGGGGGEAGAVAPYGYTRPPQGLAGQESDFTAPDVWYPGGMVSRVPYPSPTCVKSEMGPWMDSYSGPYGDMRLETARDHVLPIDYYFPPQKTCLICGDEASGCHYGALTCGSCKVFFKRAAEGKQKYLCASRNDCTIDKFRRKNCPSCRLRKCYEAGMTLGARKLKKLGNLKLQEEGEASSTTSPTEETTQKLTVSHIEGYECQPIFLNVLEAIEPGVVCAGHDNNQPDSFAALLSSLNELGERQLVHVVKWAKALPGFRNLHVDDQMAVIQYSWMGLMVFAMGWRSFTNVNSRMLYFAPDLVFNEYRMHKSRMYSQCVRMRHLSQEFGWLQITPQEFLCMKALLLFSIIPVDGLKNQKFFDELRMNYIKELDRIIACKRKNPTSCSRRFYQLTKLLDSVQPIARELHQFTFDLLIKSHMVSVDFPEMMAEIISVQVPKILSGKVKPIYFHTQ
Estrogen receptor (Homo sapiens), sequence (P03372 whole entry, looked up): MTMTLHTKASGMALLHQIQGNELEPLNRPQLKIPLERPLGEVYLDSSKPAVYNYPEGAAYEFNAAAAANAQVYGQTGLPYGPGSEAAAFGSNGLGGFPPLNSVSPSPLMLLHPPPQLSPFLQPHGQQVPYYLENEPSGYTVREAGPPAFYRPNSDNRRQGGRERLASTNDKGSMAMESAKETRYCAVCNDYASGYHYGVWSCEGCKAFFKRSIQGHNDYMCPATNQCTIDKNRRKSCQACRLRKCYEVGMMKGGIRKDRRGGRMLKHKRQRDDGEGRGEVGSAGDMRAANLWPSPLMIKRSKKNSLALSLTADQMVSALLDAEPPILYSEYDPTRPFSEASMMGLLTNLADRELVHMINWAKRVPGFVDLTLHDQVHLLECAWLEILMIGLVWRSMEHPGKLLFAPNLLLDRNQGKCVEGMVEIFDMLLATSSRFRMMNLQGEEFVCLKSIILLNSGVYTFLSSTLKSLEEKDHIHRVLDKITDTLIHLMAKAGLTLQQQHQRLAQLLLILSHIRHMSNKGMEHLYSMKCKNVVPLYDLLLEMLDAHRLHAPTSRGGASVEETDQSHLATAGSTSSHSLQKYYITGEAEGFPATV

Tested on in one assay: not listed separately
Put plainly: qHTS assay to identify small molecule antagonists of the androgen receptor (AR) signaling pathway using the MDA cell line in the presence of 0.5 nM R1881 - cell viability counter screen (AID 1259242). Also: nearly all actives have a fitted effect of over 45% in size. Particulars: MDA-kb2 viability, CellTiter-Fluor protease fluorescence, 16 h; series mostly up to 92.4 µM. In a few lines: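 Fluorescence from CellTiter-Fluor, which reports protease activity of live cells, was read 30 min after reagent addition to MDA-kb2 cells that had been incubated 16 hr with compound and 0.5 nM R1881.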
Background: In qHTS, concentration-response curves come from the screen itself.
On to `O=c1[nH]c2ccc(Cl)cc2o1`, for which the Potency result was “inactive”.

Consider `Cc1ccc(C(C)(C)O)cc1`, for which the Potency entry was “inactive”.

As to `CCCC(=O)C(=O)O`, the Potency result was “inactive”.

For `CC(C)=CCC1C(=O)N(c2ccccc2)N(c2ccccc2)C1=O`, the Potency entry was “inactive”.

For the compound `CCOC(=O)/C=C/C(=O)OCC`, the Potency result is “inactive”.

Take `Cc1ccc(CO)cc1`: the Potency result was “inactive”.

Regarding `O=C(OC(=O)c1ccccc1)c1ccccc1`, the Potency entry was “inactive”.

Consider `CC(C)=CCC/C(C)=C/CC/C(C)=C/CCC(=O)OC/C=C(\C)CCC=C(C)C`, for which the Potency result was “inactive”.

Take `O[C@@H]1CO[C@H]2[C@@H]1OC[C@@H]2O`: the Potency result is “inactive”.

For `CCCCC(CC)CN` (stereo unspecified), the Potency result is “inactive”.

In the case of `COc1cc(C(=O)NCCCCCC(=O)O)cc(OC)c1OC`, the Potency result was “inactive”.

For `CC(CCC(=O)O)C(=O)O` (stereo unspecified), the Potency entry was “inactive”.

Consider `CCC1NC(=O)c2cc(S(N)(=O)=O)c(Cl)cc2N1` (stereo unspecified), for which the Potency result was “inactive”.

`O=C1NCCN1CCO`: the Potency entry was “inactive”.

As to `C1COC1`, the Potency entry was “inactive”.

On to `CCn1cc(C(=O)O)c(=O)c2cc(F)c(N3CCNCC3)cc21`, for which the Potency entry is “inactive”.

`CO[C@]1(NC(=O)CSC(F)F)C(=O)N2C(C(=O)O)=C(CSc3nnnn3CCO)CO[C@H]21`: the Potency result was “inactive”.

As for `O=C(O)CCCCCCCCCCCBr`, the Potency result is “inactive”.

Regarding `CCC(=O)OC`, the Potency result was “inactive”.

Consider `CCC(C)(C)OC`, for which the Potency result is “inactive”.

In the case of `CC(C)=CC(=O)C=C(C)C`, the Potency result was “inactive”.

On to `CC(=O)OCC(=O)NCCCOc1cccc(CN2CCCCC2)c1`, for which the Potency result was “inactive”.

Take `CCCCCCCCCI`: the Potency entry is “inactive”.

For the compound `CCc1ccccc1`, the Potency entry was “inactive”.

As for `Cc1ccccc1S`, the Potency result was “inactive”.

Take `Cc1cscn1`: the Potency entry was “inactive”.

With `N#CCc1ccc(Cl)cc1Cl`, the Potency entry was “inactive”.

Take `CCCCCC[C@@H](O)C/C=C\CCCCCCCC(=O)O`: the Potency result is “inactive”.

Turning to `Cc1cc(C)c(N)cc1C`, the Potency entry is “inactive”.

For the compound `C=CC(C)(CCC=C(C)C)OC(=O)CC(C)C` (stereo unspecified), the Potency entry is “inactive”.

In the case of `O=C(/C=C/c1ccccc1)OCCc1ccccc1`, the Potency entry was “inactive”.

Regarding `CCCCCCCCC(CCCCCC)C(=O)O` (stereo unspecified), the Potency entry was “inactive”.

With `Cc1ccco1`, the Potency entry is “inactive”.

On to `C[C@H]1c2cccc(O)c2C(O)=C2C(=O)[C@]3(O)C(O)=C(C(N)=O)C(=O)[C@@H](N(C)C)[C@@H]3[C@@H](O)[C@@H]21`, for which the Potency entry is “inactive”.

Turning to `CC1(C)[C@H](C(=O)O)N2C(=O)C[C@H]2S1(=O)=O`, the Potency result was “inactive”.

Take `CO/N=C(/C(=O)N[C@@H]1C(=O)N2C(C(=O)O)=C(COC(N)=O)CS[C@H]12)c1ccco1`: the Potency entry was “inactive”.

With `C=CC(=O)[O-].C=CC(=O)[O-].[Zn+2]`, the Potency entry was “inactive”.

In the case of `O=C1c2ccccc2C(=O)C1c1ccc(Br)cc1`, the Potency entry was “inactive”.

As for `CCC(OCCCOC)OC(C)=O` (stereo unspecified), the Potency entry is “inactive”.

On to `COC(=O)CS`, for which the Potency entry is “inactive”.

Another assay addresses Androgen receptor (Homo sapiens) (UniProt P10275). Put plainly: qHTS assay to identify small molecule antagonists of the androgen receptor (AR) signaling pathway using the MDA cell line in the presence of 0.5 nM R1881 (AID 1259243). Also: nearly all actives have a fitted effect of over 50% in size. Particulars: MDA-kb2 MMTV-luciferase, R1881 0.5 nM, 16 h; series mostly up to 92.4 µM. In a few lines: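 Inhibition of R1881 (0.5 nM final) induced reporter signal was measured in human MDA-kb2 cells; note the MMTV promoter also responds to GR. Exposure lasted 16 hr at 37C.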
Take `O=C(OC(=O)c1ccccc1)c1ccccc1`: the Potency result was “inactive”.

For the compound `CCCCC(CC)CN` (stereo unspecified), the Potency result was “inactive”.

Regarding `C1COC1`, the Potency entry was “inactive”.

On to `CCC(=O)OC`, for which the Potency result is “inactive”.

For `CC(=O)OCC(=O)NCCCOc1cccc(CN2CCCCC2)c1`, the Potency entry was “inactive”.

For `Cc1cscn1`, the Potency result was “inactive”.

In the case of `O=C(/C=C/c1ccccc1)OCCc1ccccc1`, the Potency entry is “inactive”.

`C[C@H]1c2cccc(O)c2C(O)=C2C(=O)[C@]3(O)C(O)=C(C(N)=O)C(=O)[C@@H](N(C)C)[C@@H]3[C@@H](O)[C@@H]21`: the Potency entry was “inactive”.

In the case of `O=C1c2ccccc2C(=O)C1c1ccc(Br)cc1`, the Potency result is “inactive”.

For the next assay, the target named is Estrogen receptor (Homo sapiens) (UniProt P03372). Put plainly: qHTS assay to identify small molecule antagonists of the estrogen receptor alpha (ER-alpha) signaling pathway using the BG1 cell line in the presence of 0.1 nM 17-beta-estradiol (AID 1259244). Also: nearly all actives have a fitted effect of over 50% in size. The conditions noted are these: VM7Luc4E2 (BG1) ERE-luciferase, antagonist mode, 0.1 nM E2, 22 h; series mostly up to 92.4 µM. In a few lines:
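Quantitative high-throughput screen in VM7Luc4E2 cells: compound plus 0.1 nM E2 (final), 22 h, 37C, 5% CO2; ONE-Glo added, 30 min room temperature, luminescence measured.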
As to `O=c1[nH]c2ccc(Cl)cc2o1`, the Potency entry was “inactive”.

Consider `Cc1ccc(C(C)(C)O)cc1`, for which the Potency result was “inactive”.

On to `CCCC(=O)C(=O)O`, for which the Potency result was “inactive”.

For `CC(C)=CCC1C(=O)N(c2ccccc2)N(c2ccccc2)C1=O`, the Potency result is “inactive”.

`CCOC(=O)/C=C/C(=O)OCC`: the Potency entry is “inactive”.

On to `Cc1ccc(CO)cc1`, for which the Potency entry is “inactive”.

As for `O=C(OC(=O)c1ccccc1)c1ccccc1`, the Potency entry was “inactive”.

With `CC(C)=CCC/C(C)=C/CC/C(C)=C/CCC(=O)OC/C=C(\C)CCC=C(C)C`, the Potency result was “inactive”.

For the compound `O[C@@H]1CO[C@H]2[C@@H]1OC[C@@H]2O`, the Potency entry was “inactive”.

As to `CCCCC(CC)CN` (stereo unspecified), the Potency entry is “inactive”.

In the case of `COc1cc(C(=O)NCCCCCC(=O)O)cc(OC)c1OC`, the Potency result is “inactive”.

Regarding `C1COC1`, the Potency entry is “inactive”.

Turning to `CCn1cc(C(=O)O)c(=O)c2cc(F)c(N3CCNCC3)cc21`, the Potency entry was “inactive”.

As for `CO[C@]1(NC(=O)CSC(F)F)C(=O)N2C(C(=O)O)=C(CSc3nnnn3CCO)CO[C@H]21`, the Potency entry was “inactive”.

As to `O=C(O)CCCCCCCCCCCBr`, the Potency entry is “inactive”.

Turning to `CCC(=O)OC`, the Potency result is “inactive”.

For the compound `CCC(C)(C)OC`, the Potency entry was “inactive”.

`CC(C)=CC(=O)C=C(C)C`: the Potency result is “inactive”.

On to `CCCCCCCCCI`, for which the Potency entry was “inactive”.

With `CCc1ccccc1`, the Potency result was “inactive”.

Regarding `Cc1ccccc1S`, the Potency result was “inactive”.

On to `Cc1cscn1`, for which the Potency result is “inactive”.

`N#CCc1ccc(Cl)cc1Cl`: the Potency result was “inactive”.

For `Cc1cc(C)c(N)cc1C`, the Potency entry was “inactive”.

In the case of `C=CC(C)(CCC=C(C)C)OC(=O)CC(C)C` (stereo unspecified), the Potency entry is “inactive”.

Regarding `O=C(/C=C/c1ccccc1)OCCc1ccccc1`, the Potency entry is “inactive”.

For the compound `Cc1ccco1`, the Potency entry is “inactive”.

In the case of `C[C@H]1c2cccc(O)c2C(O)=C2C(=O)[C@]3(O)C(O)=C(C(N)=O)C(=O)[C@@H](N(C)C)[C@@H]3[C@@H](O)[C@@H]21`, the Potency result was “inactive”.

Consider `CC1(C)[C@H](C(=O)O)N2C(=O)C[C@H]2S1(=O)=O`, for which the Potency result is “inactive”.

For the compound `C=CC(=O)[O-].C=CC(=O)[O-].[Zn+2]`, the Potency entry is “inactive”.

With `O=C1c2ccccc2C(=O)C1c1ccc(Br)cc1`, the Potency entry was “inactive”.

As to `COC(=O)CS`, the Potency result is “inactive”.

The record behind these values is PubChem BioAssay (Tox21).
